Source: PMC5540273 (PLoS ONE, 2017)

tested on: MAPKAPK5; details: concentration: 1 μM,replicates: in singlicate; n = 1
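Also: KINOMEscan kinase panel screen.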

With `CSc1nccc(-c2c(-c3ccc(F)cc3)ncn2CCCN2CCOCC2)n1.Cl` [SB-217146] as the molecule, how does the “%Inh” value read?
Its value is 0%.

How did the “%Inh” value turn out when `NC(=O)c1ccc(-c2cc3ncnc(SCC(=O)O)c3s2)cc1` was run?
Its value is 0%.

With `COc1cccc(C2=C(Nc3cccc(Cl)c3)C(=O)NC2=O)c1` [SB-341556] as the molecule, how does the “%Inh” value read?
Its value is 0%.

How did the “%Inh” value turn out when `Cn1ccc2ncnc(Oc3ccc(NC(=O)Nc4ccnc(C(F)(F)F)c4)c(Cl)c3)c21` was run?
The value was 0%.

For `Cc1n[nH]c2cc(Nc3ccnc(Nc4cccc(CN5CCOCC5)c4)n3)ccc12` [GW682569], which “%Inh” value is on record?
The value was 0%.

For `COC(=O)c1cccc(NC(=O)NC2CCN(c3ccnc(NCc4ccc(F)cc4)n3)CC2)c1` [GSK1379860], which “%Inh” value is on record?
Its value is 0%.

How did the “%Inh” value turn out when `CS(=O)c1ccc(-c2coc3ccc(-c4n[nH]c(=O)o4)cc23)cc1` (stereo not shown) was run?
The value was 11%.

`Cc1cccc2c(-c3ccncc3)c(-c3ccc(F)cc3)nn12.Cl` [GW461487] was tested. Which “%Inh” value did it give?
Its value is 0%.

`FC(F)(F)c1cc(Br)cc(Nc2nccc(-c3cnn4ncccc34)n2)c1` [GW810578] was tested. Which “%Inh” value did it give?
The value was 0%.

`O=C1NCCc2[nH]c(-c3ccncc3)cc21` was tested. Which “%Inh” value did it give?
Its value is 46%.

How did the “%Inh” value turn out when `C[C@@H](Oc1cc(-n2cnc3cc(-c4ccncc4)ccc32)sc1C(N)=O)c1ccccc1Cl` [GSK479719] was run?
The value was 0%.

With `NC(=O)Nc1sc(-c2ccc(F)cc2)cc1C(N)=O` [GW789449] as the molecule, how does the “%Inh” value read?
The value was 0%.

Which “%Inh” value does the source give for `O=C(Nc1ccc(Oc2ccc3nc(NC(=O)C4CC4)cn3n2)c(F)c1)c1cccn(-c2ccccc2)c1=O` here?
Its value is 0%.

For `Cc1ccc(CC(=O)N2CCc3cc(-c4cn(C)c5ncnc(N)c45)ccc32)cc1` [GSK2634758], which “%Inh” value is on record?
Its value is 0%.

Which “%Inh” value does the source give for `Cl.Nc1n[nH]c2cc(-c3ccccn3)ccc12` [GSK2189892] here?
The value was 0%.

Which “%Inh” value does the source give for `Cn1ccc2ncnc(Oc3ccc(NC(=O)Nc4cnn(C(C)(C)C)c4)c(Cl)c3)c21` here?
The value was 0%.

With `Cn1ccc2ncnc(Oc3ccc(NC(=O)Nc4cncc(C(F)(F)F)c4)c(Cl)c3)c21` as the molecule, how does the “%Inh” value read?
Its value is 0%.

Which “%Inh” value does the source give for `CCN1CCN(CCCC(=O)Nc2n[nH]c3nc(-c4ccc(O)cc4)c(Br)cc23)CC1` [SB-731579] here?
The value was 0%.

How did the “%Inh” value turn out when `CC(C)c1nc(-c2cccc(NS(=O)(=O)c3ccccc3)c2)c(-c2ccnc(Nc3ccc4c(c3)CN(C)CC4)n2)s1` [GSK1649598] was run?
The value was 0%.

For `C[C@@H]1CNc2c(sc3ccc4nc(-c5ccncc5)ccc4c23)C(=O)N1`, which “%Inh” value is on record?
The value was 100%.

How did the “%Inh” value turn out when `COc1cccc(OC)c1C(=O)Nc1cccc(-c2nn3ccccc3c2-c2ccnc(Nc3cccc(F)c3)n2)c1` [GSK361065] was run?
Its value is 8%.

For `Cc1cccc(-c2nc(Nc3ccncc3)c3sccc3n2)n1` [GW869641], which “%Inh” value is on record?
Its value is 9%.

For `c1ccc(Oc2ccc(Nc3ccnc4ccc(-c5ccccn5)cc34)cc2)cc1` [GW407034], which “%Inh” value is on record?
Its value is 0%.

How did the “%Inh” value turn out when `C[C@@H](Oc1cc(-n2cnc3cc(-c4cnn(C)c4)ccc32)sc1C(N)=O)c1ccccc1Cl` [GSK580432] was run?
The value was 0%.

Which “%Inh” value does the source give for `CS(=O)(=O)c1cccc(CNc2nc(Nc3ccc4c(c3)[C@@H]3C[C@@H]4CNC3=O)ncc2C(F)(F)F)c1` here?
Its value is 0%.

How did the “%Inh” value turn out when `COc1cccc(CNC(=O)NC2CCN(c3ccnc(Nc4cc(OC)c(OC)c(OC)c4)n3)C2)c1` (stereo not shown) [GSK1379765] was run?
Its value is 0%.

How did the “%Inh” value turn out when `Cc1nnc(-c2ccc3occ(-c4ccc(S(C)=O)cc4)c3n2)o1` (stereo not shown) was run?
The value was 0%.

For `COc1cc2ncn(-c3cc(OCC4CCCCC4)c(C(N)=O)s3)c2cc1OC` [GSK204559], which “%Inh” value is on record?
Its value is 0%.

`CC(=O)Nc1nc2cnc(Nc3cc(NC(=O)c4cccc(CC(C)(C)C#N)c4)ccc3C)nc2s1` was tested. Which “%Inh” value did it give?
The value was 14%.

With `CN(c1ccc2c(c1)nc(NCc1ccc(F)cc1)n2C)c1ccnc(Nc2ccc(CS(C)(=O)=O)cc2)n1.Cl` [GW813244] as the molecule, how does the “%Inh” value read?
The value was 0%.

Which “%Inh” value does the source give for `Cc1ccc(C(=O)Nc2ccc(Oc3ccc4nc(NC(=O)C5CC5)cn4c3)c(F)c2)c(=O)n1-c1ccccc1` here?
Its value is 0%.

Which “%Inh” value does the source give for `COc1cc2c(Nc3ccc(NC(=O)c4ccccc4)cc3)ncnc2cc1OCCCN1CCOCC1` [GSK301329] here?
Its value is 0%.

Which “%Inh” value does the source give for `N#Cc1cccc(C(=O)NC2CCN(c3ccnc(Nc4ccc(F)cc4)n3)C2)c1` (stereo not shown) [GSK1379708] here?
Its value is 0%.

Which “%Inh” value does the source give for `O=C(NOCC1CC1)c1cc(Br)c(F)c(F)c1Nc1ccc(I)cc1Cl` here?
Its value is 0%.

How did the “%Inh” value turn out when `COc1cc2nccc(Nc3ccc(Oc4ccccc4)cc3)c2cc1OC.Cl` [GI261656] was run?
Its value is 0%.

`O=C(Nc1cccc(C(F)(F)F)c1)c1cccc(Oc2ccc3nccn3n2)c1` was tested. Which “%Inh” value did it give?
The value was 51%.

How did the “%Inh” value turn out when `CN(c1ccccc1CNc1nc(Nc2ccc3c(c2)CC(=O)N3)ncc1C(F)(F)F)S(C)(=O)=O` was run?
The value was 0%.
